# According to PubChem BioAssay (EPA / NIEHS):
# More than one record can exist for a structure, and the calls need not agree. Active and inactive are the calls of the source. How the source made its calls: active means hit-call score of the fitted dose curve at least 0.9, where 1 is the maximum; inactive means score below 0.9.
# Test: ATG_M_32_CIS: Attagene CIS-FACTORIAL HepG2 Assay for M32 Transcription Factor (Internal Marker) (AID 2282949);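 further: background control marker of the multiplexed CIS panel rather than a real target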
# Settings: HepG2 Attagene cis-factorial M32 reporter, mRNA; actives raise or lower the signal
# Protocol: ATG_CIS is a cell-based, multiplexed-readout assay that uses HepG2, a human liver cell line, with measurements taken at 24 hours after chemical dosing in a 24-well plate.ATG_M_32_CIS is one of 52 assay component(s) measured or calculated from the ATG_CIS assay. It is designed to make measurements of mRNA induction, a form of inducible reporter, as detected with fluorescence intensity signals by Reverse transcription polymerase chain reaction (RT-PCR) and Capillary electrophoresis technology.Data from the assay component ATG_M_32_CIS was analyzed into 1 assay endpoint. This assay endpoint, ATG_M_32_CIS, was analyzed with bidirectional fitting relative to DMSO as the negative control and baseline of activity. Using a type of inducible reporter, measures of mRNA for gain or loss-of-signal activity can be used to understand the background control at the transcription factor-level as they relate to the gene . Furthermore, this assay endpoint can be referred to as a secondary readout, because this assay has produced multiple assay endpoints where this one serves a background control function. To generalize the intended target to other relatable targets, this assay endpoint is annotated to the background measurement intended target family, where the subfamily is internal marker.
# Human liver HepG2 cells are transiently transfected with multiple reporter transcription units (MRTUs) in 6-well plates using FuGene 6 reagent (Roche; 3 ml FuGene/1 mg DNA). The MRTU constructs are regulated by a cis-regulating element (promoter). […] A major difference between the CIS and TRANS system is that in CIS activities of endogenous TFs are measured, whereas the TRANS assay evaluates changes in activities of exogenous, chimeric NR-Gal4 proteins. […] At the end of 24 hour incubation, total RNA was isolated using TriZol reagent (Invitrogen). The isolated RNA is then reverse-transcribed using oligo(dT) primer and Mo-MLV reverse transcriptase (Invitrogen) with DNAse I (Ambion) treatment for 30 min. The one-tenth of the produced cDNA was amplified by PCR using Taq DNA polymerase (Invitrogen) and two reporter sequence-specific primers. The PCR products were fluorescently labeled by primer extension with 6-arboxyfluorescein (6-FAM) 5'-labeled reporter sequence-specific primer (2 min at 95 C, 20 s at 68 C and 10 min at 72 C) and these products were digested with 5U of HpaI (New England Biolabs) for 2h at 37 C. The fragments were purified using Qiaquick PCR columns (Qiagen), analyzed on an ABI 3130xL genetic analyzer (Applied Biosystems) with peak positions identified by using a set of X-rhodamine (ROX)-labeled MapMarker1000 molecular weight standards (BioVentures). The raw capillary electrophoresis data was processed using Attagraph software (Attagene).
SMILES,outcome,AC50
Nc1cc(Cl)c(N)c(Cl)c1,inactive,
CC(C)c1ccccc1N,inactive,
OCCCC(F)(F)C(F)(F)C(F)(F)C(F)(F)C(F)(F)C(F)(F)C(F)(F)F,inactive,233 µM (active)
CCCCCCCOC(=O)c1ccccc1C(=O)OCCCCCCC,inactive,
O=C(CC(=O)C(F)(F)C(F)(F)F)C(F)(F)F,inactive,
CCCCCCS,inactive,
OCC(F)(F)C(F)(F)C(F)(F)C(F)(F)C(F)(F)C(F)(F)F,inactive,
CCc1c(Br)c(Br)c(Br)c(Br)c1Br,inactive,
Cc1cc(C)cc(O)c1,inactive,
O=C(O)C(F)(F)C(F)(F)C(F)(F)C(F)(F)F,inactive,
CCO[Si](CCC(F)(F)C(F)(F)C(F)(F)C(F)(F)C(F)(F)C(F)(F)F)(OCC)OCC,inactive,
FC(F)(Br)C(F)(F)C(F)(F)C(F)(F)C(F)(F)C(F)(F)Br,inactive,
C=C(C)C(=O)OCC(F)(F)C(F)(F)C(F)(F)F,inactive,
O=S(=O)(O)c1ccc2ccccc2c1,inactive,
CCCCNc1ccccc1,inactive,
C=CC(=O)OCC(F)(F)C(F)(F)C(F)(F)C(F)(F)C(F)(F)C(F)(F)C(F)(F)F,inactive,
O=C(O)C(F)(F)C(F)(F)C(F)F,inactive,
Nc1ccc([N+](=O)[O-])cc1O,inactive,
COC(=O)C1CCC(C(=O)OC)CC1 (stereo not given),inactive,
FC(F)(I)C(F)(F)C(F)(F)C(F)(F)I,inactive,

SMILES,outcome,AC50
O=C(O)C(F)(F)C(F)(F)C(F)(F)C(F)(F)C(F)(F)C(F)(F)C(F)(F)C(F)(F)Cl,inactive,
CCN(CC)c1ccc2c(C)cc(=O)oc2c1,inactive,
CS(C)(=O)=O,inactive,
O=C(OCCOCCOCCOC(=O)c1ccccc1)c1ccccc1,inactive,
O=C(O)C=C(C(F)(F)F)C(F)(F)F,inactive,
O=S(=O)(OCC(F)F)C(F)(F)F,inactive,
CC(CCl)OP(=O)(OC(C)CCl)OC(C)CCl (stereo not given),inactive,
CCCCCC=O,inactive,
C=CC(F)(F)C(F)(F)C(F)(F)C(F)(F)C(F)(F)C(F)(F)C(F)(F)C(F)(F)F,inactive,
C(=C(c1ccccc1)c1ccccc1)c1ccccc1,inactive,
CCC(=O)OCCc1ccccc1,inactive,
CCCCOc1ccc(N)cc1,inactive,
O[Si](c1ccccc1)(c1ccccc1)c1ccccc1,inactive,
OCC(F)(F)C(F)(F)C(F)(F)F,inactive,
FC(F)(F)C(F)(F)C(F)(F)C(F)(F)C(F)(F)C(F)(F)C(F)(F)I,inactive,
Nc1ccc(S(=O)(=O)Nc2nccs2)cc1,inactive,
OCCCC(F)(F)C(F)(F)C(F)(F)F,inactive,
FC(F)(F)C(F)(F)C(F)(F)C(F)(F)C(F)(F)C(F)(F)C(F)(F)Br,inactive,
FC(F)(F)C(F)(F)C(F)(F)C(F)(F)CCI,inactive,
